Data on 34 compounds can be found in PubChem BioAssay (NCATS).

Results filed as inconclusive are left out. A number with no mark means an inactive call. Activity calls are given as the source filed them. Calls follow the shape of the dose curve; as a rule, active = well fitted inhibition curve with a large enough effect; inconclusive = small, poorly fitted or top-dose-only effect; inactive = no such curve, though single readings can be large or run the other way.

Sequence of Protein phosphatase 1D (Homo sapiens) (O15297 whole entry, looked up): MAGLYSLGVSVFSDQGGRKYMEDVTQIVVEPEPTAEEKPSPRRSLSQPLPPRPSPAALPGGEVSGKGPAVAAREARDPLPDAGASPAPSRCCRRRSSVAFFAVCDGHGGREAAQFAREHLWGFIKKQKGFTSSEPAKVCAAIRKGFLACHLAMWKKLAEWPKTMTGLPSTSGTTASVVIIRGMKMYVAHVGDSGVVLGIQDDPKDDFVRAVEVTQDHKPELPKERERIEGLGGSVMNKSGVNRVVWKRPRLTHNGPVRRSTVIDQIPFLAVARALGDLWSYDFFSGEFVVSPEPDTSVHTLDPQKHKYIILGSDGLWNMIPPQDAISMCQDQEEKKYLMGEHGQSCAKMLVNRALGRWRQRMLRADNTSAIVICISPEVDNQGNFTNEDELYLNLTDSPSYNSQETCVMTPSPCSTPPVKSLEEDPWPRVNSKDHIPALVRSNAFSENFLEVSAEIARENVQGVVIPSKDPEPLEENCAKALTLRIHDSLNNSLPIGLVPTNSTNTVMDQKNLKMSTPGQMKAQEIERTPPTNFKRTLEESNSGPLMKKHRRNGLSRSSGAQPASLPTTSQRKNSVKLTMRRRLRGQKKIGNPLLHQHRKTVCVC

Test system in one assay: not listed separately
Briefly: qHTS to identify inhibitors of the type 1 interferon - major histocompatibility complex class I in skeletal muscle: primary screen against the NCATS Mechanism Interrogation Plate v5.0 (MIPE) Libary (AID 1347411). Also: nearly all actives have a fitted effect of over 65% in size. Also: potency is read from the fitted curve at half-maximal effect.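 As to activity change, negative = inhibition: plate controls were vehicle for no effect and reference inhibitor for full effect.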 As to conditions: iHSKM cells + IFN-b, HiBiT-tagged MHC-I luminescence, 24 h; series mostly up to 45.8 µM; activity change, negative = inhibition: at the top concentration. The essentials: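 HLA-B HiBit myoblasts, dexamethasone-free medium + 4 ng/ml IFN-b, 24 h compound, 11-pt 1:3 from 46 uM final. Readout: Nano-Glo HiBiT lytic luminescence after 10 min lysis, RT.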
In the case of `Cn1cnc2c(F)c(Nc3ccc(Br)cc3Cl)c(C(=O)NOCCO)cc21`, the “activity change, negative = inhibition” value is -7.94%.

On to `Nc1nc2[nH]cc(CCc3ccc(C(=O)N[C@@H](CCC(=O)O)C(=O)O)cc3)c2c(=O)[nH]1`, for which the “activity change, negative = inhibition” value was -0.545%.

Turning to `N#Cc1ccc(C(c2ccc(C#N)cc2)n2cncn2)cc1`, the “activity change, negative = inhibition” value was -11.9%.

Consider `COc1cc(Oc2ccnc3cc(OC)c(OC)cc23)ccc1NC(=O)NC(C)c1nccs1` (stereo unspecified), for which the “activity change, negative = inhibition” value was -23.6%.

For `CN(C)c1ccc(Nc2nc(N)n(C(=O)c3c(F)cccc3F)n2)cc1`, the Potency is 16.5 µM (active).

Take `COc1ccccc1-c1cccc(-c2c(O)c3cc(C#N)c(Cl)cc3[nH]c2=O)c1`: the “activity change, negative = inhibition” value was -22.8%.

For `OCCn1cc(-c2cnc3nnn(Cc4ccc5ncccc5c4)c3n2)cn1`, the “activity change, negative = inhibition” value is -10.2%.

Turning to `O=C(Nc1ccc(F)c(C(F)(F)F)c1)Nc1nnc(-c2ccncc2)s1`, the “activity change, negative = inhibition” value is 1.89%.

`O=c1[nH]c(-c2ccc(C(F)(F)F)cc2)nc2c1CSCC2`: the “activity change, negative = inhibition” value is -17.3%.

Take `Cc1cccc(-c2nn(C(=S)Nc3ccccc3)cc2-c2ccnc3ccccc23)n1`: the “activity change, negative = inhibition” value was -9.72%.

Regarding `COc1ccc(CCN2CCN(CCCc3ccccc3)CC2)cc1OC`, the “activity change, negative = inhibition” value is 21.1%.

`CC[C@H](Nc1ncnc2nc[nH]c12)c1nc2cccc(F)c2c(=O)n1-c1ccccc1`: the “activity change, negative = inhibition” value is -20.2%.

For `Cc1ccnc(NS(=O)(=O)c2ccc(NC(=O)Nc3ccc(S(=O)(=O)Nc4nccc(C)n4)cc3)cc2)n1`, the “activity change, negative = inhibition” value is -2.17%.

Consider `Nc1ncnc2nc(-c3ccc(N4CCOCC4)nc3)cc(-c3cccc(Br)c3)c12`, for which the “activity change, negative = inhibition” value was -20.3%.

As for `Cc1cc(SCc2sc(-c3ccc(C(F)(F)F)cc3)nc2C)ccc1OCC(=O)O`, the “activity change, negative = inhibition” value was -7.43%.

As for `CCN(CC)CCCC(C)Nc1nc(C)cc(Nc2ccc3nc(C)cc(N)c3c2)n1` (stereo unspecified), the “activity change, negative = inhibition” value was -2.22%.

As to `CC(c1cc2ccccc2s1)N(O)C(N)=O` (stereo unspecified), the “activity change, negative = inhibition” value was -3.52%.

Take `CS(=O)(=O)c1ccc(C(=O)Nc2ccc(Cl)c(-c3ccccn3)c2)c(Cl)c1`: the “activity change, negative = inhibition” value is -1.8%.

As for `Cc1cc([C@@H](C)Nc2ccccc2C(=O)O)c2nc(N3CCOCC3)cc(=O)n2c1`, the “activity change, negative = inhibition” value was -18.2%.

For `NC(=O)C1CCCc2c1[nH]c1ccc(Cl)cc21` (stereo unspecified), the “activity change, negative = inhibition” value was -13.5%.

For the compound `NC(=O)c1ccc(-c2nc(-c3ccc4c(c3)OCCO4)c(-c3ccccn3)[nH]2)cc1`, the “activity change, negative = inhibition” value was -36.8%.

Take `O=C(C1CC1)N1CC[C@@H](Cn2c(-c3ccc(-c4ccc5occc5c4)cc3)nc3cnccc32)C1`: the “activity change, negative = inhibition” value is -24.8%.

As for `Cn1c(=O)c(F)c(Nc2ccc(I)cc2F)c2c(=O)n(C[C@@H](O)CO)cnc21`, the “activity change, negative = inhibition” value is 30.7%.

For `O=C1CCCC2=C1C(c1[nH]ncc1Cl)N=C(Nc1nc3ccccc3o1)N2` (stereo unspecified), the “activity change, negative = inhibition” value is -24%.

Regarding `OC[C@H](Cc1ccccc1)Nc1nc(Oc2ccc3c(c2)CCC3)nc2c1ncn2Cc1ccc(-c2ccccc2)cc1`, the “activity change, negative = inhibition” value is 11.9%.

On to `CS(=O)(=O)Oc1ccc2c(NC(N)=O)c(C(=O)c3ccc(Cl)cc3Cl)oc2c1`, for which the “activity change, negative = inhibition” value was -28.3%.

Take `Clc1ccc(Nc2nnc(Cc3ccncc3)c3ccccc23)cc1`: the “activity change, negative = inhibition” value is -14.4%.

As to `Cc1cc(-c2ccc(CC(=O)Nc3ccc(-c4cccnc4)cc3)cc2)ccn1`, the “activity change, negative = inhibition” value is -12.5%.

Turning to `COc1ccccc1[C@H](c1cccc2ccccc12)[C@@](C)(C#N)C(=O)N1CCC(c2cccc(C(F)(F)F)c2)CC1`, the “activity change, negative = inhibition” value is -11.6%.

With `S=C(NCc1ccc2c(c1)OCO2)N1CCN(c2ncnc3c2oc2ccccc23)CC1`, the “activity change, negative = inhibition” value is -12.5%.

As to `CN(C(=O)c1ccc(F)cc1C(F)(F)F)C1CCN(c2nnc(-c3ccnn3C)c3ccccc23)CC1`, the “activity change, negative = inhibition” value was 8.88%.

Regarding `Cc1cc2c(F)c(Oc3ncnn4cc(OC[C@@H](C)O)c(C)c34)ccc2[nH]1`, the “activity change, negative = inhibition” value is -23.4%.

Consider `O=c1ncn2nc(Sc3ccc(F)cc3F)ccc2c1-c1c(Cl)cccc1Cl`, for which the “activity change, negative = inhibition” value is -30.8%.

The target of another assay is Protein phosphatase 1D (Homo sapiens) (UniProt O15297). Briefly: RapidFire Mass Spectrometry qHTS Assay for Modulators of WT P53-Induced Phosphatase 1 (WIP1) (AID 1347424).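 Also: plate controls were DMSO wells for no effect and GSK830371 inhibitor control at 10 µM for full effect.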 As to conditions: WIP1 dephosphorylation of phosphopeptide, RapidFire MS; series mostly up to 63 µM; activity change, negative = inhibition: at the top concentration. The procedure, abridged:
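RapidFire MS readout of dephosphorylated VEPPL-S-QETFS product, with 1 uM isotope-labelled peptide standard. Reaction: 10 nM WIP1, 2 uM phosphopeptide substrate, 5 min, room temperature, after 1 h compound preincubation; stopped with 0.5% formic acid.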
In the case of `Cn1cnc2c(F)c(Nc3ccc(Br)cc3Cl)c(C(=O)NOCCO)cc21`, the “activity change, negative = inhibition” value was -8.66%.

On to `Clc1ccc(Nc2nnc(Cc3ccncc3)c3ccccc23)cc1`, for which the “activity change, negative = inhibition” value is -18.9%.

Consider `C#Cc1cccc(Nc2ncnc3cc(OCCOC)c(OCCOC)cc23)c1`, for which the “activity change, negative = inhibition” value is 2.39%.

Test system in a further assay: not listed separately
Briefly: Primary qHTS for inhibitors of La Crosse Virus (LACV) - induced cell death in SH-SY5Y cells (AID 1508616).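 Also: top concentration of the series differs between compounds; 0% = infected DMSO wells and 100% = uninfected DMSO wells; higher means more rescue of cells from virus-induced death.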 As to conditions: SH-SY5Y LACV cytopathicity rescue, ATP luminescence, 6 d; series mostly up to 4.29 µM; activity change: at the top concentration. The procedure, abridged: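 Cytopathicity rescue screen: compounds pinned onto SH-SY5Y cells, which are then infected with LACV (MOI 0.01) and held 6 days at 37C. Percent activity is scaled between infected DMSO control and uninfected DMSO control.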
In general terms: qHTS replaces the single test concentration by a dilution series.
In the case of `Cn1cnc2c(F)c(Nc3ccc(Br)cc3Cl)c(C(=O)NOCCO)cc21`, the “activity change” value was 41.3%.

Take `Nc1ncnc2nc(-c3ccc(N4CCOCC4)nc3)cc(-c3cccc(Br)c3)c12`: the “activity change” value is -17.3% [at 9.63 µM].

With `CC(c1cc2ccccc2s1)N(O)C(N)=O` (stereo unspecified), the “activity change” value was -0.645%.

Turning to `Clc1ccc(Nc2nnc(Cc3ccncc3)c3ccccc23)cc1`, the “activity change” value was -1.96%.

As to `C#Cc1cccc(Nc2ncnc3cc(OCCOC)c(OCCOC)cc23)c1`, the “activity change” value was -29.7%.
